Measured values as given in the supplement of paper PMC10849652.
The full data set covers some 7,900 targets. This sample favours those with a hit. About 0.6% of all pairs of compound and target were hits.

Columns and labels:
Assay in all cases: log2 fold change, soluble protein after heating vs DMSO (PISA); higher = thermal stabilisation; K562 cells, 10 uM, 30 min; active = over 0.2 and 3.5 SD of the protein, either way, in both replicates (recomputed)
IRAK-1-4 Inhibitor I = compound: C1COCCN1CCN2C3=CC=CC=C3N=C2NC(=O)C4=CC(=CC=C4)[N+](=O)[O-] [IRAK-1-4 Inhibitor I]
In short: (§1)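 K562 cells at 2×10^6 cells/mL were given 10 μM compound for 30 min. Aliquots then went through 3 min of heating across 48°C-58°C, were pooled, and were extracted in PBS with 0.5% NP-40 at 4°C, and the supernatant after 21,000xg for 90 min was quantified by TMTpro 16plex LC-MS/MS with channel sums equalised. Thermal stability relative to control samples, from duplicates, is given as log2 fold change.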

ibrutinib = compound: C=CC(=O)N1CCC[C@@H](n2nc(-c3ccc(Oc4ccccc4)cc3)c3c(N)ncnc32)C1 [ibrutinib]
In short: as §1

[1] = compound: CC(=O)c1cnc2ccc(-c3cc(Cl)c(O)c(Cl)c3)nc2c1N[C@H]1CC[C@H](CN(C)C)CC1
In short: as §1

ralimetinib = compound: CC(C)(C)Cn1c(N)nc2ccc(-c3[nH]c(C(C)(C)C)nc3-c3ccc(F)cc3)nc21 [ralimetinib]
In short: as §1

[2] = compound: CC(C)(O)CC(=O)NCCn1ccc2ncnc(Nc3ccc(Oc4cccc(C(F)(F)F)c4)c(Cl)c3)c21
In short: as §1

[3] = compound: CC(C)C1=C2N=C(C=C(N2N=C1)NCC3=CC=CC=C3)NCCCCCCN
In short: as §1

[4] = compound: CC(C)C[C@@H](C=O)NC(=O)[C@H](CC(C)C)NC(=O)[C@H](CC(C)C)NC(=O)OCc1ccccc1
In short: as §1

pinometostat = compound: CC(C)N(C[C@H]1O[C@@H](n2cnc3c(N)ncnc32)[C@H](O)[C@@H]1O)[C@H]1C[C@@H](CCc2nc3cc(C(C)(C)C)ccc3[nH]2)C1 [pinometostat]
In short: as §1

[5] = compound: CC1=C(C(CC(=O)N1)C2=CC=C(C=C2)C(F)(F)F)C(=O)NC3=C(C=C4C(=C3)C=NN4)F
In short: as §1

[6] = compound: CC1=C(C2=C(C=C1)C(=O)C3=CC=CC=C3N2CCCN)C
In short: as §1

[7] = compound: CC1=C(C=C(C=C1)NC(=O)C2=CC(=CC=C2)C(C)(C)C#N)NC3=CC4=C(C=C3)N=CN(C4=O)C
In short: as §1

[8] = compound: CC1=C(C=C(C=C1)NC(=O)C2=CC(=CC=C2)N(C)C)NC(=O)C3=CC=C(C=C3)O
In short: as §1

[9] = compound: CC1=CC=C(C=C1)SC2=C3C=C(SC3=CN=C2)C(=O)N
In short: as §1

[10] = compound: CC1=NC(=CC=C1)C2=C(N=C(N2)C(C)(C)C)C3=CC4=NC=CN=C4C=C3
In short: as §1

Nexturastat A = compound: CCCCN(Cc1ccc(C(=O)NO)cc1)C(=O)Nc1ccccc1 [Nexturastat A]
In short: as §1

vemurafenib = compound: CCCS(=O)(=O)Nc1ccc(F)c(C(=O)c2c[nH]c3ncc(-c4ccc(Cl)cc4)cc23)c1F [vemurafenib]
In short: as §1

[11] = compound: CCCS(=O)(=O)Nc1ccc(F)c(C(=O)c2c[nH]c3ncc(Cl)cc23)c1F
In short: as §1

[12] = compound: CCCc1cc(C)[nH]c(=O)c1CNC(=O)c1cc(-c2ccnc(N3CCN(C)CC3)c2)cc2c1cnn2C(C)C
In short: as §1

givinostat = compound: CCN(CC)Cc1ccc2cc(COC(=O)Nc3ccc(C(=O)NO)cc3)ccc2c1 [givinostat]
In short: as §1

barasertib = compound: CCN(CCCOc1ccc2c(Nc3cc(CC(=O)Nc4cccc(F)c4)[nH]n3)ncnc2c1)CCOP(=O)(O)O [barasertib]
In short: as §1

Measured: log2 fold change

NDUFA9 (UniProt Q16795)
UniProt Q16795, sequence (Q16795 whole entry, looked up): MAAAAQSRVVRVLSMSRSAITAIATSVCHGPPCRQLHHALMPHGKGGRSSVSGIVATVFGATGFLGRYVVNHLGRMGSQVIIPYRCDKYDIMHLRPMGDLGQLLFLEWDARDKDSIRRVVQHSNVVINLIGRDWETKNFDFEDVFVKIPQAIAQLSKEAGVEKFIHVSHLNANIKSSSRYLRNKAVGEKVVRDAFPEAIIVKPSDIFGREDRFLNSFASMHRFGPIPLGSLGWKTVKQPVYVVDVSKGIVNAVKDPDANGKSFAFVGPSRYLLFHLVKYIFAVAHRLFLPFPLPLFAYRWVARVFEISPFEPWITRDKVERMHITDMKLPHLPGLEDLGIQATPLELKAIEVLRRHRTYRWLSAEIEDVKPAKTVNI
inactive: IRAK-1-4 Inhibitor I 0.003 | ibrutinib -0.036 | [1] -0.037 | ralimetinib -0.011 | [2] -0.211 | [3] -0.101 | [4] 0 | pinometostat -0.006 | [5] -0.01 | [6] 0.086 | [7] 0.023 | [8] -0.036 | [9] 0.019 | [10] 0.04 | Nexturastat A -0.095 | vemurafenib 0.009 | [11] 0.039 | [12] -0.044 | givinostat 0.041 | barasertib 0.026

NRF1 isoform 4 (UniProt Q16656)
UniProt Q16656, sequence (Q16656 whole entry, looked up): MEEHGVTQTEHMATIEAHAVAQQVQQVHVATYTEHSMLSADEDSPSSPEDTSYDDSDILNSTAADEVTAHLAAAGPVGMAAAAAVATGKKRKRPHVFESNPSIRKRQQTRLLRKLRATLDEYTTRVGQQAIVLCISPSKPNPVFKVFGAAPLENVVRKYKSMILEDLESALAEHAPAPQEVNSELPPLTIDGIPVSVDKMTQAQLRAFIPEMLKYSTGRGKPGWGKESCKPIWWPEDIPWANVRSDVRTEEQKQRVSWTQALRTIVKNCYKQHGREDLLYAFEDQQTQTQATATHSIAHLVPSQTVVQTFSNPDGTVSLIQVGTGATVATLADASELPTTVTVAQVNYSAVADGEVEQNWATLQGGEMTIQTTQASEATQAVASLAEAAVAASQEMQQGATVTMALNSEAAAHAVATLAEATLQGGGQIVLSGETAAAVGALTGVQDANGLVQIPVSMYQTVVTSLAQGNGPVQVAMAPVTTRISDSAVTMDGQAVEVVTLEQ
active: [6] -0.419
inactive: IRAK-1-4 Inhibitor I -0.014 | ibrutinib -0.007 | [1] -0.059 | ralimetinib 0.024 | [2] 0.082 | [3] -0.125 | [4] -0.025 | pinometostat -0.004 | [5] -0.037 | [7] 0.002 | [8] 0.03 | [9] -0.015 | [10] 0.051 | Nexturastat A -0.316 | vemurafenib 0.004 | [11] 0.081 | [12] -0.007 | givinostat 0.042 | barasertib 0.034

NCAPG (UniProt Q9BPX3)
UniProt Q9BPX3, sequence (Q9BPX3 whole entry, looked up): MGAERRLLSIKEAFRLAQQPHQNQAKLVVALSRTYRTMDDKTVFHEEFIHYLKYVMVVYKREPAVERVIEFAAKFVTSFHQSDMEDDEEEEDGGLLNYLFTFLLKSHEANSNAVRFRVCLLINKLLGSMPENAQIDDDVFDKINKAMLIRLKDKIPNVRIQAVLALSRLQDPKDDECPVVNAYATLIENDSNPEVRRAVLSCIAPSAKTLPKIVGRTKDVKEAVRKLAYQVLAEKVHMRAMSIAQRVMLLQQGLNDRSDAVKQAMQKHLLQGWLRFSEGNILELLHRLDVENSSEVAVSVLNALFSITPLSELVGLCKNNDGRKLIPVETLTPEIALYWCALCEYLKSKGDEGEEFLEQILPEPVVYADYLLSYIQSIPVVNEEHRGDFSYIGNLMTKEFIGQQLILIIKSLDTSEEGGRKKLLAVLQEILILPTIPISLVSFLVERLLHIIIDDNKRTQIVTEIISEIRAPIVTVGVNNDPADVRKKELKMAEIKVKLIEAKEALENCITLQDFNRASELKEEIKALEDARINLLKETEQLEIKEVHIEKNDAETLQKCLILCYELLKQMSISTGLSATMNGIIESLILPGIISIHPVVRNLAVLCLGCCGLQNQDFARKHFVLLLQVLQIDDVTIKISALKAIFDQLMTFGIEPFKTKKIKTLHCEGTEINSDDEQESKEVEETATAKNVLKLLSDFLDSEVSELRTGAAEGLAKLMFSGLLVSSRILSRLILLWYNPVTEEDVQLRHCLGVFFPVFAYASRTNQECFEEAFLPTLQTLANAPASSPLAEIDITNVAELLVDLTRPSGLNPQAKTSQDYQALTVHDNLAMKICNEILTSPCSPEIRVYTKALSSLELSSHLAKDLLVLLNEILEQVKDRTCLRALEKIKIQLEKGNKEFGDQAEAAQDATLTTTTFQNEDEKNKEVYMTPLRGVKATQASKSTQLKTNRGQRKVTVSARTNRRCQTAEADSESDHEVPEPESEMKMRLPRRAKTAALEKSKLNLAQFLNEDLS
inactive: IRAK-1-4 Inhibitor I -0.092 | ibrutinib -0.033 | [1] 0.084 | ralimetinib 0.038 | [2] -0.126 | [3] -0.197 | [4] -0.005 | pinometostat -0.003 | [5] -0.011 | [6] 0.016 | [7] 0.086 | [8] -0.074 | [9] 0.027 | [10] 0.038 | Nexturastat A 0.011 | vemurafenib 0.056 | [11] 0.091 | [12] 0.064 | givinostat 0.081 | barasertib 0.064

NFATC2IP (UniProt Q8NCF5)
UniProt Q8NCF5, sequence (Q8NCF5 whole entry, looked up): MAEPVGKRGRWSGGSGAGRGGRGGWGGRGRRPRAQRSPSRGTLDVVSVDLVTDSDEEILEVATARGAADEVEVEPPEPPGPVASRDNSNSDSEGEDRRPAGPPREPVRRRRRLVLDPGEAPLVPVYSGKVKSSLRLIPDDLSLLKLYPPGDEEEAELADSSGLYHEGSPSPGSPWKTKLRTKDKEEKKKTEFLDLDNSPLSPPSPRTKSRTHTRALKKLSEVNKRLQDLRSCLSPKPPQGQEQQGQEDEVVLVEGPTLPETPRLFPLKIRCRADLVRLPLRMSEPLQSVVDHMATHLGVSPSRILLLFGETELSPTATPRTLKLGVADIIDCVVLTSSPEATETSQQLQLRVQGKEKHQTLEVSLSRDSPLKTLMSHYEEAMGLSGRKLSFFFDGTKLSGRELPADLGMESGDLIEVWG
inactive: IRAK-1-4 Inhibitor I -0.014 | ibrutinib -0.036 | [1] -0.051 | ralimetinib -0.003 | [2] -0.224 | [3] -0.161 | [4] -0.006 | pinometostat -0.032 | [5] 0.069 | [6] -0.022 | [7] -0.029 | [8] -0.026 | [9] 0.028 | [10] 0.013 | Nexturastat A 0.007 | vemurafenib -0.01 | [11] 0.014 | [12] 0.015 | givinostat 0.088 | barasertib 0.124
